Laboratory results as given in PubChem BioAssay AID1159580 (chemical genetic matrix, 2015).
About 2,000 (36%) of roughly 5,500 compounds were called active. Inconclusive results (about 18%) are left out. No stated cut-off is given here; in the data, active means normalized growth mostly below about 0.91 (no sharp cut-off); inconclusive means no clear call, values can overlap the other calls; inactive means mostly above about 0.92. Some of the results follow.

Test: chemical genetic growth profiling, strain panel (AID 1159580);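 further: tested at 20 µM; growth read once vehicle control cultures reached saturation at 30 °C; 1 = growth at the plate median or of vehicle wells; lower values mean less growth of the strain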
Details: S. cerevisiae deletion strains, growth OD

Measured: normalized growth

COc1ccc(C(=O)/C=C/c2ccccc2)cc1
inactive: locus YJR066W, strain TOR1, hits give low values 0.841 | locus YKL068W, hits give low values 0.983 | locus YKL085W, strain MDH1 (second series), hits give low values 0.974 | locus YKL085W, strain MDH1, hits give low values 0.974 | locus YKL190W, strain CNB1, hits give low values 1.01 | locus YKR026C, strain gcn3, hits give low values 0.983 | locus YKR091W, strain srl3, hits give low values 0.982 | locus YLL026W, hits give low values 0.971 | locus YLL041C, strain sdh2, hits give low values 0.999 | locus YLR039C, strain RIC1, hits give low values 0.792 | locus YLR058C, strain SHM2, hits give low values 0.899 | locus YLR102C, strain apc9, hits give low values 0.964 | locus YLR258W, strain gsy2, hits give low values 0.936 | locus YLR357W, strain rsc2, hits give low values 0.957 | locus YLR370C, strain arc18, hits give low values 0.978 | locus YLR384C, strain iki3, hits give low values 0.969 | locus YML016C, strain PPZ1, hits give low values 0.947 | locus YML120C, strain ndi1, hits give low values 0.954 | locus YML124C, strain tub3, hits give low values 0.958 | locus YMR129W, hits give low values 0.985 | locus YMR231W, strain pep5, hits give low values 1 | locus YMR307W, strain GAS1, hits give low values 0.939 | locus YNL067W, strain RPL9B, hits give low values 0.954 | locus YNL128W, strain TEP1, hits give low values 0.922 | locus YNL183C, strain NPR1, hits give low values 0.838 | locus YNL209W, strain ssb2, hits give low values 0.968 | locus YNL250W, strain rad50, hits give low values 0.958 | locus YNL271C, strain bni1, hits give low values 0.92 | locus YNL322C, strain KRE1 (second series), hits give low values 0.917 | locus YNR049C, strain mso1, hits give low values 0.995 | locus YNR052C, strain pop2, hits give low values 0.941 | locus YOL006C, strain TOP1, hits give low values 0.664 | locus YOL012C, strain htz1 0.771 | locus YOR001W, strain rrp6, hits give low values 0.905 | locus YOR061W, strain CKA2, hits give low values 0.981 | locus YOR069W, strain VPS5, hits give low values 0.958 | locus YOR070C, strain gyp1, hits give low values 0.928 | locus YOR080W, strain dia2, hits give low values 0.981 | locus YOR136W, strain idh2, hits give low values 0.939 | locus YOR265W, strain rbl2, hits give low values 0.994 | locus YOR316C, strain cot1, hits give low values 0.966 | locus YPL240C, strain hsp82, hits give low values 0.954 | locus YPR119W, strain clb2, hits give low values 0.964 | locus YPR141C, strain kar3, hits give low values 0.965
active: locus YJL187C, strain SWE1, hits give low values 0.917 | locus YKL009W, strain mrt4, hits give low values 0.834 | locus YKL160W, strain elf1, hits give low values 0.878 | locus YKR001C, strain vps1, hits give low values 0.783 | locus YLL001W, strain dnm1, hits give low values 0.898 | locus YLR027C, strain aat2, hits give low values 0.846 | locus YLR113W, strain HOG1, hits give low values 0.628 | locus YLR221C, strain rsa3, hits give low values 0.809 | locus YLR262C, strain YPT6 (second series), hits give low values 0.855 | locus YLR268W, strain sec22, hits give low values 0.818 | locus YLR320W, strain mms22, hits give low values 0.525 | locus YLR330W, strain CHS5, hits give low values 0.854 | locus YLR342W, strain FKS1, hits give low values 0.839 | locus YLR371W, strain rom2, hits give low values 0.796 | locus YLR418C, strain cdc73, hits give low values 0.358 | locus YML032C, strain rad52, hits give low values 0.746 | locus YMR058W, strain fet3, hits give low values 0.803 | locus YMR078C, strain ctf18, hits give low values 0.73 | locus YMR125W, strain sto1, hits give low values 0.856 | locus YMR205C, strain PFK2, hits give low values 0.707 | locus YMR223W, strain ubp8, hits give low values 0.852 | locus YNL071W, strain lat1, hits give low values 0.307 | locus YNL233W, strain BNI4, hits give low values 0.777 | locus YNL248C, strain rpa49, hits give low values 0.687 | locus YNL298W, strain CLA4, hits give low values 0.858 | locus YNL307C, strain MCK1, hits give low values 0.239 | locus YOL147C, strain pex11, hits give low values 0.752 | locus YOR083W, strain WHI5, hits give low values 0.86 | locus YOR106W, strain vam3, hits give low values 0.823 | locus YOR144C, strain elg1, hits give low values 0.897 | locus YOR184W, strain ser1, hits give low values 0.43 | locus YOR231W, strain MKK1, hits give low values 0.757 | locus YOR270C, strain vph1, hits give low values 0.613 | locus YOR290C, strain snf2, hits give low values 0.792 | locus YPL051W, strain arl3, hits give low values 0.868 | locus YPL078C, strain atp4, hits give low values 0.799 | locus YPL106C, strain sse1, hits give low values 0.76 | locus YPL256C, strain CLN2, hits give low values 0.74 | locus YPR163C, strain tif3, hits give low values 0.432 | locus YPR167C, strain met16, hits give low values 0.889 | strain wtn01, hits give low values 0.811
